# Measurements: PubChem BioAssay (NCI)
# Several values for one entry are separate records, joined by “and”; a condition that tells them apart may be missing. Identical values can stand only once. About 83,000 compounds went through this panel and 20% of them were active in at least one assay; those are over-represented in the sample as a whole.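 Results are percent growth after 48 hours of single-concentration exposure. 100 means growth as in untreated cells, lower positive values show inhibition; negative values down to -100 show cell death.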 Activity calls are given as the source filed them. How the source made its calls: active means growth percent below 10; inactive means the rest.
# Tests used:
# Test in all cases: NCI-60 one-dose screen, 48 h (100 = growth as untreated, 0 = no growth, -100 = all killed)
# Conditions in all cases: 10 µM unless noted
# [1] = tested on: HCT-15 colon
# [2] = tested on: HT29 colon
# [3] = tested on: SNB-75 CNS
# [4] = tested on: SNB-19 CNS
# [5] = tested on: U251 CNS
# [6] = tested on: PC-3 prostate
# [7] = tested on: SK-MEL-5 melanoma
# [8] = tested on: UACC-62 melanoma
# [9] = tested on: LOX IMVI melanoma
# [10] = tested on: SK-MEL-28 melanoma
SMILES,growth [1],growth [2],growth [3],growth [4],growth [5],growth [6],growth [7],growth [8],growth [9],growth [10]
CCCCCCCCCCCCCCCCCC1OCC(COC(=O)O[C@@H](C(=O)O[C@H]2C[C@@]3(O)[C@@H](OC(=O)c4ccccc4)[C@@H]4[C@]5(OC(C)=O)CO[C@@H]5C[C@H](O)[C@@]4(C)C(=O)[C@H](OC(C)=O)C(=C2C)C3(C)C)[C@@H](NC(=O)c2ccccc2)c2ccccc2)O1 (some centres undefined),99.4% (inactive),5.3% (active),37.7% (inactive),49.1% (inactive),40.8% (inactive),39.9% (inactive),60.4% (inactive),43.1% (inactive),37.5% (inactive),58.4% (inactive)
CC[C@H](C)[C@H](NC(=O)c1ncccn1)C(=O)N(C)[C@H](C[C@@H](OC(C)=O)c1nc(C(=O)N[C@@H](Cc2ccccc2)C[C@H](C)C(=O)OC)cs1)C(C)C,10.3% (inactive),-2.02% (active),-3.1% (active),44.1% (inactive),16.7% (inactive),27.7% (inactive),21.5% (inactive),46.9% (inactive),21.4% (inactive),50.3% (inactive)
CC(=O)Cc1ccc2c(c1)OCO2,113% (inactive),98.6% (inactive),117% (inactive),98.8% (inactive),103% (inactive),106% (inactive),–,103% (inactive),100% (inactive),130% (inactive)
C[C@]12CC[C@H]3[C@@H](CC=C4c5nc(N)sc5CC[C@@]43C)[C@@H]1CC[C@@H]2O,98.4% (inactive),95.5% (inactive),89.9% (inactive),99.2% (inactive),97.4% (inactive),98.5% (inactive),98.5% (inactive),87.8% (inactive),104% (inactive),113% (inactive)
C[C@]12CCc3sc(Nc4ccc(F)cc4)nc3C1=CC[C@@H]1[C@@H]2CC[C@]2(C)C(=O)CC[C@@H]12,32.2% (inactive),35.5% (inactive),66.7% (inactive),67.4% (inactive),47.2% (inactive),64.3% (inactive),71.3% (inactive),69.6% (inactive),56.6% (inactive),46.5% (inactive)
C/C(=C\c1ccn(-c2ccc(N)c(C(F)(F)F)c2)n1)[C@@H]1C[C@@H]2O[C@]2(C)CCC[C@H](C)[C@H](O)[C@@H](C)C(=O)C(C)(C)[C@@H](O)CC(=O)O1,20% (inactive),13% (inactive),-2.27% (active),38% (inactive),26.3% (inactive),15.7% (inactive),21.5% (inactive),20.7% (inactive),26.2% (inactive),55.8% (inactive)
COC12CC3C4=CCOC5CC(=O)N6c7ccccc7C1(CCN2C4)C6C53 (centres undefined),103% (inactive),100% (inactive),70.1% (inactive),116% (inactive),93.2% (inactive),105% (inactive),110% (inactive),104% (inactive),96.9% (inactive),109% (inactive)
COC(=O)[C@@H](C)C[C@H](Cc1ccccc1)NC(=O)c1cccc([C@@H](C[C@H](C(C)C)N(C)C(=O)[C@@H](NC(=O)[C@H]2CCCCN2C)C2CC2)OC(C)=O)n1,8.07% (active),-8.46% (active),27.6% (inactive),30% (inactive),4.48% (active),18.8% (inactive),-22.6% (active),41.4% (inactive),12.2% (inactive),62% (inactive)
CC[CH2][Sn]([Cl])([Cl])[CH2]CC.Oc1ccccc1C=NCCN=Cc1ccccc1O,59.8% (inactive) and 60.4% (inactive),79.1% (inactive) and 58.3% (inactive),50.7% (inactive),79.2% (inactive) and 67.5% (inactive),26% (inactive) and -21.6% (active),84.9% (inactive) and 70.9% (inactive),60.1% (inactive) and 50% (inactive),39.8% (inactive) and 32.3% (inactive),17.4% (inactive) and -11.1% (active),48.3% (inactive) and 45.7% (inactive)
CCCCn1c(=O)c(C(=O)NCc2ccccc2Cl)c(O)c2ccccc21,48.6% (inactive),75.5% (inactive),98.4% (inactive),82.6% (inactive),68.2% (inactive),34.1% (inactive),72.7% (inactive),88.5% (inactive),55.4% (inactive),103% (inactive)
Oc1cc(Cl)ccc1Oc1ccc(Cl)cc1Cl,14.4% (inactive),87.4% (inactive),48.3% (inactive),23.7% (inactive),8.21% (active),39% (inactive),-32% (active),24.4% (inactive),11.5% (inactive),46.8% (inactive)
CCOP(=O)(OCC)C(=O)N(CC)CC,98.4% (inactive),114% (inactive),102% (inactive),103% (inactive),95% (inactive),96.5% (inactive),94.4% (inactive),107% (inactive),104% (inactive),115% (inactive)
